From PubChem BioAssay AID488789 (Broad Institute, 2010)
Results with a measured potency or affinity are listed apart. Inconclusive results are not listed. Active and inactive are the calls of the source.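 The calls were made as follows: active = samples whose fitted half-maximal inhibition concentration is no more than ten times the top valid dose tested; inconclusive = flat response between -70 and -30, or invalid curve fit; inactive = flat within 30 of zero, potency above limit, or signal rising.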

The molecules below were run against Trypsin (Sus scrofa) (UniProt P00761) (assay: porcine trypsin inhibitors, dose response, selectivity assay for Rce1 protease inhibitor project, biochemical, quenched peptide fluorescence, cherry-pick (AID 488789;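 also: more negative means stronger trypsin inhibition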)). Conditions: quenched peptide cleavage fluorescence; series mostly up to 10 µM; activity change, negative = inhibition: at the top concentration.
Chain of Trypsin (Sus scrofa) (P00761 whole entry, looked up): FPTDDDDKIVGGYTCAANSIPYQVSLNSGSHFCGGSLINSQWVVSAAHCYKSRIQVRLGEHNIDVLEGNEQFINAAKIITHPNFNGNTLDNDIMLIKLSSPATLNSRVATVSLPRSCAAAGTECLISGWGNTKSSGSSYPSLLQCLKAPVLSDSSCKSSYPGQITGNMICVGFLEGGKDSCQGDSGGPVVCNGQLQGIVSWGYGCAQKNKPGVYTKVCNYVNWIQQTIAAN

Activity change, negative = inhibition, inactive:
Cc1ccc(SCc2c(C(=O)N/N=C/c3ccccc3)nnn2-c2nonc2N)cc1 1.99%
CN1c2ccc(C=O)c3c(C=O)ccc(c23)N(C)C1(C)C 7.96%
CCN(Cc1ccccc1)c1ccc(/C=N/N=C(N)N)cc1 3.18%
O=C(O/N=C\c1ccc(N2CCCCC2)c([N+](=O)[O-])c1)c1cccc(C(F)(F)F)c1 -2.32%
Cc1cc(N)c2cc(NC(=O)/C=C/c3ccccc3Cl)ccc2n1 14.5%
Cc1ccc(OCCN2C(=O)C(=O)c3cc(C)ccc32)cc1 2.64%
CN(C)CC(C)(C)CNC(=S)NCc1ccc2c(c1)OCO2 17.4%
COCCN1C(=O)/C(=C/c2ccc(Oc3ccc([N+](=O)[O-])cn3)c(OC)c2)SC1=Nc1ccccc1 10.9%
CCOC(=O)[C@@H]1[C@H]2COc3ccc(Br)cc3[C@@H]2N2C(=O)N(c3cccc(Cl)c3)C(=O)[C@]12C 4.84%
CCCOc1ccccc1C(=O)NCCCC(=O)O 2.2%
COc1ccc(C)cc1NC(=O)CN1C(=O)COc2ccc(S(=O)(=O)N3CCOCC3)cc21 5.03%
CCCC(=O)N1CCN(c2ccc(NC(=O)c3cc4ccccc4o3)cc2Cl)CC1 -6.19%
Cc1ccsc1/C=N/NC(=O)c1nnn(-c2nonc2N)c1C(C)C 4.12%
CCOC(=O)C[C@H]1c2ccccc2S(=O)(=O)N1Cc1cc(OC)c(OC)c(OC)c1 -8.57%
O=C(Nc1cc(Cl)cc(Cl)c1)c1coc(=O)c(Br)c1 3.02%
C#CCNC(=O)C1=C[C@@H](C2CCCCC2)C[C@@H](OCc2ccc(CO)cc2)O1 12.6%
CCOc1cc(CNC2CCCC2)ccc1OCc1ccccc1Cl 12.6%
O=C(O)CCCC[C@@H]1SC[C@@H]2NC(=O)N[C@@H]21 13.8%
CC(/C=N\NC(=O)CN1CCN(S(=O)(=O)c2ccc(C)cc2)CC1)=C\c1ccccc1 7.87%
Cc1ccc(Nc2nc(-c3ccc(S(=O)(=O)N4CCOCC4)cc3)cs2)cc1Cl 3.37%
COc1ccc(OC)c(/C=N/c2c(-c3ccc(O)c(OC)c3)nc3ccccn23)c1 -7.37%
O=C(c1cn(-c2ccccc2)nc1-c1cccs1)N1CCN(c2ccccn2)CC1 -4.36%
CCn1c(COc2cccc(C)c2)nnc1SCC(=O)NC1CCCC1 11.4%
O=C(Nc1cc(S(=O)(=O)N2CCOCC2)ccc1N1CCCC1)c1cnccn1 1.72%
N/C(Cc1ccc([N+](=O)[O-])cc1)=N\OC(=O)c1ccc2ccccc2c1 17.9%
O=C(C[n+]1cc2ccccc2c2ccccc21)c1ccccc1 -8.51%
Cc1cc(C)cc(N2CC(O)=C(c3nc4ccccc4c(=O)[nH]3)C2=N)c1 -4.42%
COc1cccc(-c2csc(N3CCN(C(=O)NC45CC6CC(CC(C6)C4)C5)CC3)n2)c1 13.1%
O=C(CN(C1CCCCC1)C1CCCCC1)N1CCc2ccccc2C1 6.13%
CCn1c(C)nc2c(=O)oc3ccccc3c21 2.76%
CCCNC(=O)c1c(N)n(-c2ccc(S(N)(=O)=O)cc2)c2nc3ccccc3nc12 -3.19%
Oc1c(N=NC(=S)Nc2ccccc2F)c2ccccc2n1Cc1ccccc1F 2.08%
Cc1cc(=O)n2ccccc2c1C#N 3.94%
Cc1cc(N/N=C/c2ccc(O)c(C)c2O)nc(-c2ccccc2O)n1 7.21%
CCO[C@@H]1OC(C(=O)N2CCN(Cc3ccccc3)CC2)=C[C@H](c2ccccc2)[C@H]1CCCO 12.4%
Cc1cc2cc(C#N)c(NCCNC(=S)NCCCN3CCOCC3)nc2cc1C -4.36%
Cc1ccc(C2(COC(=O)C(C)C)CO2)c(OC(=O)C(C)C)c1 (configuration not stated) 8.63%
